FLuc modulator = firefly luciferase modulation, counter-screen for miR-21 project; P08659; actives 6.9% (n = 360,000); Potency, µM (doses to about 57.5 µM), for the others: at the top dose activity change, negative = inhibition, usual class: inhibitors; purified FLuc, Km substrates, luminescence inhibition;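 further: plate controls were vehicle for no effect and reference inhibitor for full effect; nearly all actives have a fitted effect of over 55% in size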
Target sequence (P08659 whole entry, looked up): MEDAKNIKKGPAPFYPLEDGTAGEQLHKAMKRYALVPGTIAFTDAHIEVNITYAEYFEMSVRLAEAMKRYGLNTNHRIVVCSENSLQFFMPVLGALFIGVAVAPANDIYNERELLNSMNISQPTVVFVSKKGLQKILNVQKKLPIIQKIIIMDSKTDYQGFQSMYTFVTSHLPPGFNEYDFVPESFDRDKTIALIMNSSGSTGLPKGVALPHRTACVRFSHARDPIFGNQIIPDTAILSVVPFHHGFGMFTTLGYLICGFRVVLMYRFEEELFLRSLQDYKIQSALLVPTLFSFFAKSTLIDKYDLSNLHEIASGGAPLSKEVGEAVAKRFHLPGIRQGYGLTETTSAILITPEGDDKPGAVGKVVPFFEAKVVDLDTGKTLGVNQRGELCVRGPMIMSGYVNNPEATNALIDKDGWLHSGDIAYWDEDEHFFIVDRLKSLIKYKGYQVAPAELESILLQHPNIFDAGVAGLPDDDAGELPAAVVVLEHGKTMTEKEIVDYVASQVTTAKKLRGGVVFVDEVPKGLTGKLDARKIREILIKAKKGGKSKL
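Purified P. pyralis luciferase, 10 nM final, with Km-level 10 uM D-luciferin and 10 uM ATP in 50 mM Tris acetate pH 7.5, 10 mM Mg acetate, 0.01% Tween-20, 0.05% BSA; 6-point qHTS titration about 60 µM downward; luminescence read.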
ELG1 repair inh = ELG1-dependent DNA repair inhibition; HEK293T ELG1-luciferase reporter, luminescence, 16 h; DNA damage induced by 5-fluorouridine; actives 2.3% (n = 330,000); Potency, µM (doses to about 46.1 µM), inactives show at the highest dose activity change, negative = inhibition, hits mostly inhibitors; further: on the % scale 0 is the no-effect control and ±100 the full control effect; nearly all actives have a fitted effect of over 55% in size
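Luminescence from the luciferase reporter, measured 30 min after ONE-Glo reagent at room temperature, was the read-out. Beforehand, 2,000 cells per well were exposed for 16 hr at 37 °C to 5-fluorouridine together with compound or vehicle.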
SMN2 splice enh = increases expression of the SMN2 splice variant | HEK293 SMN2-luciferase splicing reporter, luminescence, 30-36 h | Potency, µM (series often up to 46.1 µM), without a hit: top-dose activity change, positive = activation, most hits filed as activators | actives 2.8% (n = 210,000) | AID 1458; further: % of control where 0% means no effect; nearly all actives have a fitted effect of over 55% in size
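qHTS luciferase splicing reporter: luminescence rises when SMN2 exon 7 is included in transfected HEK293 cells. Compound exposure lasted 30-36 h at 37C, with 4.5 mM final sodium butyrate as control, followed by a ONE-Glo read.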
ELG1 genotoxic = genotoxicity induction in ELG1-luciferase HEK293T cells; HEK293T ELG1-luciferase reporter, luminescence, 16 h; Potency, µM (series often up to 46 µM), inactives show at the highest dose activity change, positive = activation, actives largely listed as activators; actives 1.3% (n = 330,000); further: % of control where 0% means no effect; nearly all actives have a fitted effect of over 60% in size
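Screening used a luciferase reporter fused to human ELG1 in HEK293T cells. Luminescence was read on a CCD plate imager after 16 hr exposure and 30 min ONE-Glo incubation.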
Rab9 prom act = Rab9 promoter activation | AID 485297 | actives 2.8% (n = 320,000) | Huh7 Rab9 promoter-luciferase reporter, luminescence, 24 h | Potency, µM (doses to about 9.22 µM), inactives show at the top dose activation, negative = inhibition, actives largely listed as activators; further: % of control where 0% means no effect; nearly all actives have a fitted effect of over 60% in size
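Steps: seed 1500 Huh7 Rab9-luc cells per well, rest 2 h at 37 °C; add compound in DMSO; incubate 24 h; add luciferase reagent, 10 min ambient; read luminescence.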
NPC1 promoter act = activators of NPC1 promoter; Huh7 NPC1 promoter luciferase reporter, 24 h; Potency, µM (highest dose often 9.22 µM), for inactives: at the top dose activation, actives largely listed as activators; actives 2.4% (n = 320,000); AID 485313; further: % of control where 0% means no effect; nearly all actives have a fitted effect of over 60% in size
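Luminescence from an NPC1 promoter-driven luciferase reporter in stably transfected Huh7 cells was measured after 24 h compound treatment at 37 °C, followed by 10 min ambient incubation with luciferase detection reagent.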
An asterisk follows results filed as active; ? = inconclusive; . = not tested or not shown; [ ] = remark or other dose. An excerpt weighted towards active compounds, which were near 9.3% of everything screened. The call rests on the fitted dose curve; in most records, active means well fitted curve in the direction sought with a large enough effect; inconclusive means small, poorly fitted or top-dose-only effect, or another doubt; inactive means no such curve, though single readings can be large; an effect the other way counts as inactive or inconclusive. Potency means the concentration at half of the fitted maximal effect.

SMILES | FLuc modulator | ELG1 repair inh | SMN2 splice enh | ELG1 genotoxic | Rab9 prom act | NPC1 promoter act
CCNc1nc(NC(C)CC)nc(Oc2ccc(OCC)nn2)n1 (centres undefined) | -2% | ? | 5.6µM* | ? | -3% | -9%
CCOC(=O)N1CCN(CC(=O)Nc2c(C(=O)OC)[nH]c3ccc(Cl)cc23)CC1 | 2% | ? | -46% | -27% | -13% | 0%
COc1cc(/C=C2\SC(=S)N(Nc3ncc(C(F)(F)F)cc3Cl)C2=O)ccc1O | 8.5µM* | ? | -3% | 7% | -3% | -1%
N#Cc1c(/N=C/c2ccc(-c3ccccc3C(=O)O)o2)sc2c1CCCC2 | 0.76µM* | ? | . | 15µM* | 0.71µM* | 1.8µM*
C=C[C@@H]1c2cc(C)ccc2N(S(=O)(=O)c2ccc(C)cc2)[C@H](c2ccc(OC(C)=O)cc2)C1(C#N)C#N | 3% | -12% | . | 0% | -6% | -22%
CCN(CC)S(=O)(=O)c1ccc(NC(=O)c2ccccn2)cc1 | 15µM* | ? | 7% | 15µM* | ? | ?
CC1=C(C(=O)Nc2ccccc2C(=O)N2CCC(C)CC2)SCCO1 | 2% | -3% | . | -6% | 0% | 3%
C/C(=N\NC(=O)c1nnn(-c2nonc2N)c1C(C)C)c1cc(C)sc1C | 17µM* | 1% | . | -2% | -5% | -1%
O=C(N/N=C/c1ccccc1[N+](=O)[O-])c1ccc2c(c1)OCCO2 | 0.24µM* | ? | . | ? | ? | 0.63µM*
NNC(=O)c1ccc(COc2ccc(Br)cc2)o1 | -8% | -15% | . | -3% | 1% | 12%
CCCOc1ccc(C2=NNC(c3cccs3)=Nc3ccc(OC)cc32)cc1 | ? | 16µM* | -1% | -2% | -1% | 0%
Cc1cccc(-n2ncc3c(N4CC(C)CC(C)C4)ncnc32)c1 (centres undefined) | 5.4µM* | ? | ? | 2.6µM* | 1.6µM* | 2.2µM*
Cc1ccc(CC(=O)O/N=C(\N)c2ccccn2)cc1 | 4.8µM* | ? | . | ? | ? | 4.5µM*
Cc1ccc(-c2cc(C(F)(F)F)n3nc(-c4ccc(Cl)cc4)cc3n2)cc1 | 2% | . | -5% | . | . | .
O=C(/C=C/c1cccs1)c1ccc(N2CCOCC2)cc1 | 0.24µM* | ? | 255% | ? | 2.2µM* | 3.5µM*
COc1ccccc1NC(=O)C1CCCN(c2nnc(C)c3c(C)n(-c4ccccc4)nc23)C1 (centres undefined) | -19% | . | . | . | . | .
Cc1ccc(-c2nc(NCC3CCCO3)sc2C)cc1 (centres undefined) | ? | ? | 23% | 17% | 21% | 14%
CC1(C)CC(NC(=O)c2ccccc2F)CC(C)(C)N1 | 5% | 7% | . | -5% | -2% | 2%
Cc1ccc(-c2noc(-c3nnn(CC(=O)Nc4cc(Cl)ccc4C)c3N)n2)cc1 | -2% | . | . | . | . | .
CN(C)c1ccc(/C=C2/C=C(c3ccc4c(c3)CCCC4)OC2=O)cc1 | -19% | 6% | . | 0% | -4% | -5%
CC(C)CC(=O)NCC1(N(C)C)CCCCC1 | -2% | . | . | . | . | .
CS(=O)(=O)c1ccc2nc(NC(=O)Cc3ccccc3)sc2c1 | -6% | 4% | . | 3% | 14% | -1%
Cc1cc(N2CCN(c3ccccc3F)CC2)nc2cc(O)ccc12 | 15µM* | ? | -15% | 7% | 10% | 3%
CC(C)c1ccc(NC(=O)c2cccc(Br)c2)cc1 | 3µM* | ? | 14µM* | 21µM* | 0.71µM* | 1.4µM*
CCOC(=O)c1ccc(NC(=O)Nc2cc3c(cc2N2CCCC2)n(C)c(=O)n3C)cc1 | -1% | . | 14% | . | . | .
SMILES | FLuc modulator | ELG1 repair inh | SMN2 splice enh | ELG1 genotoxic | Rab9 prom act | NPC1 promoter act
Cc1ccc2cc(CCNC(=O)c3cccs3)c(=O)[nH]c2c1 | 11µM* | ? | 10µM* | ? | ? | 3.2µM*
Cn1c(-n2cccc2)c(-c2c(-c3ccc(F)cc3)[nH]c3c2c(=O)n(C)c(=O)n3C)c(=O)n(C)c1=O | 1% | . | . | . | . | .
CCOc1ccc(NC(=O)c2oc3ccccc3c2NC(=O)c2cc(C)cc(C)c2)cc1 | 4% | . | -9% | . | . | .
COc1cc(NC(=O)COc2cc(O)c3c(c2)OC(C)(C)CC3=O)cc(OC)c1OC | ? | 10µM* | . | -14% | -41% | -31%
O=C(O)CCn1cc(/C=C2\SC(=S)NC2=O)c(-c2ccccc2)n1 | ? | -3% | 2% | 1% | -1% | -8%
Cc1nn2c(=O)cc(COC(=O)c3ccco3)nc2s1 | 0% | . | . | . | . | .
Cc1ccccc1Nc1nnc(SCC(=O)N(C)C2CCS(=O)(=O)C2)s1 (centres undefined) | -11% | -13% | 5% | -1% | 0% | -2%
Cc1ccc(C(=O)NCCn2cc(SCC(=O)Nc3nnc(C)s3)c3ccccc32)cc1 | 17µM* | ? | -55% | ? | 26% | -3%
COc1ccc(OC)c(NC(=O)c2ccc3nc(-c4ccccc4)c(-c4ccccc4)nc3c2)c1 | 4% | 23µM* | 1% | -4% | 4% | 0%
Cc1oc2c(c1C(=O)O)C(=O)c1ccccc1C2=O | -6% | 8.2µM* | -13% | -3% | ? | 14%
Cc1ccc(N(Cc2cc3ccccc3[nH]c2=O)C(=O)c2cccs2)cc1C | 0% | 23µM* | . | -6% | -1% | -4%
Cc1ccc(S(=O)(=O)N[C@H](C(=O)N2CCC(C(=O)N[C@H](C(=O)O)c3ccccc3)CC2)C(C)C)cc1 | 5% | 18% | . | 1% | -4% | 4%
CCC(NC(=O)NNC(N)=S)(C(F)(F)F)C(F)(F)F | -2% | -2% | . | -1% | -7% | -6%
CC(=O)Nc1ccc(/C=N/N2CCCCC2)cc1 | 27µM* | ? | 14µM* | ? | 4.5µM* | 3.2µM*
Cc1ccc2c(C)nc(Nc3nc(CSc4nc5ccccc5[nH]4)cc(=O)[nH]3)nc2c1 | 1% | 4.6µM* | 43% | -2% | -25% | -17%
CC(C)Cn1c(N)c(C(=O)COC(=O)c2ccccc2C(=O)c2ccccc2)c(=O)n(C)c1=O | . | 16µM* | . | -7% | . | .
Cc1ccc(N2CCN(S(=O)(=O)c3c(C)nc4scc(C)n4c3=O)CC2)c(C)c1 | -3% | -11% | . | -6% | -10% | 3%
COC(=O)c1ccc(Cl)cc1NC(=O)N(C)CCc1c(C)nn(C)c1C | -9% | . | . | . | . | .
O=C(N/N=C/c1cccc([N+](=O)[O-])c1)C1COc2ccccc2O1 (centres undefined) | -1% | -4% | . | 1% | 1% | 0%
CCN1C(=O)C(=O)c2cc(C)ccc21 | . | ? | . | 5% | . | .
COc1ncccc1-c1nnn(-c2ccc(F)cc2)n1 | 5.4µM* | ? | . | 9.2µM* | 4µM* | 2.8µM*
Cc1ccccc1N1C(=O)c2ccccc2N2C(=O)c3ccccc3C12 (centres undefined) | -1% | ? | 2% | -7% | -2% | -3%
CC(C)(C)C(=O)Nc1nc(-c2ccccc2)ns1 | 5.4µM* | ? | 1.6µM* | 14% | 0.63µM* | 0.5µM*

Compound activity deposited in PubChem BioAssay by National Center for Advancing Translational Sciences (NCATS).
